From PubChem BioAssay
Shown are actives, neighbours in structure and some others; about 2.4% of the full set was active somewhere.
ELG1 repair inh = blocks ELG1-dependent DNA repair in HEK293T cells; HEK293T ELG1-luciferase reporter, luminescence, 16 h; DNA damage induced by 5-fluorouridine; Potency, µM (doses to about 46.1 µM), hits mostly inhibitors; 330,000 tested, 2.3% active; AID 504467; note: nearly all actives have a fitted effect of over 55% in size
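Step one: seed 2,000 cells per well. Step two: pin-transfer compound or DMSO alongside 5-fluorouridine. Step three: incubate 16 hr, 37 °C, 5% CO2. Step four: add ONE-Glo, wait 30 min, read luminescence.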
PKM2 act = activators of human pyruvate kinase M2; purified PKM2, Kinase-Glo ATP luminescence, activation; response scale: 0% is enzyme alone, no compound; P14618; 260,000 tested, 0.34% active; Potency, µM (titrated, usually from 57.5 µM), actives largely listed as activators; note: nearly all actives have a fitted effect of over 55% in size
Target sequence (P14618 whole entry, looked up): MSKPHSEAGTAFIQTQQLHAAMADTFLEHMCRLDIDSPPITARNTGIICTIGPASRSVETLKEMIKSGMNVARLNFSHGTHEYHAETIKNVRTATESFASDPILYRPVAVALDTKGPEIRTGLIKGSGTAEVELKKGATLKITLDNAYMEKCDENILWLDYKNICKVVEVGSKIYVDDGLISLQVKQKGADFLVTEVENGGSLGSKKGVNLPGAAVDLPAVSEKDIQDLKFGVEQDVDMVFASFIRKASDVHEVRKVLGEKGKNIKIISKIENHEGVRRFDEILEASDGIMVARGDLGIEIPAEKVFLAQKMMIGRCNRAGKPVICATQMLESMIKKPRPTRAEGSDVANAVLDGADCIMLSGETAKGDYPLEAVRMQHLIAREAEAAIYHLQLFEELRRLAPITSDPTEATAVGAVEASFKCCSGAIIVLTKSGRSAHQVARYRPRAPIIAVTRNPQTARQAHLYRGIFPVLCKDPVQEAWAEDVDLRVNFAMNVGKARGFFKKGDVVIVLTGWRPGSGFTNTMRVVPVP
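Kinase-Glo luminescence reports ATP generated from ADP (0.1 mM) and PEP (0.5 mM) by purified hPK-M2 after 1 h at room temperature, pH 7.2 imidazole buffer; intermediate enzyme activity allows detecting inhibitors and activators.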
Rango dissoc inh = inhibitors of RanGTP-induced Rango-importin beta complex dissociation; O95149+P62826; Biochemical FRET Rango-importin beta, RanGTP-induced dissociation; Potency, µM (series often up to 46.1 µM); 340,000 tested, 0.071% active; AID 540253; calls by dose curve; note: nearly all actives have a fitted effect of over 45% in size
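FRET read at 45 min, room temperature: inhibitors block the CFP/YFP signal rise when RanGTP (0.6 uM Ran, 2 mM GTP, 0.2 uM RCC1) frees Rango (0.1 uM) from importin beta (0.25 uM). Pre-read after 5 min compound exposure flags interference.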
Tb PFK inh = T. brucei PFK enzyme inhibition; O15648; T. brucei PFK, ADP-Glo luminescence; Potency, µM (doses to about 57.5 µM), actives largely listed as inhibitors; 330,000 tested, 0.17% active; AID 485367; note: nearly all actives have a fitted effect of over 60% in size
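1.25 nM PFK with 0.5 mM F6P and 0.1 mM ATP in 0.1 M TEA pH 8.0, 5 mM MgCl2, incubated 45 min at room temperature; ADP measured by ADP-Glo luminescence; compounds titrated up to 57 uM.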
Rango complex inh = inhibitors of Rango-importin beta complex formation; Rango CFP/YFP FRET sensor + importin beta, 45 min; Q14974; Potency, µM (top dose mostly 92.2 µM); 340,000 tested, 0.031% active; calls by dose curve; note: nearly all actives have a fitted effect of over 15% in size
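Inhibition scored from the CFP 486 nm/YFP 530 nm FRET ratio 45 min after adding 0.125 microM importin beta to 50 nM Rango biosensor preincubated 5 min with compound (room temperature, PBS with DTT, Tween-20, BSA). No-importin wells as positive control.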
Tb PGK inh = blocks T. brucei phosphoglycerate kinase; PGK/GAPDH coupled, Kinase-Glo luminescence, 60 min; Potency, µM (series often up to 57.5 µM), usual class: inhibitors; 380,000 tested, 0.043% active; AID 602233; note: nearly all actives have a fitted effect of over 60% in size
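Luminescent ATP detection (Kinase-Glo Plus) follows a 60-minute room-temperature incubation, with wells lacking PGK as controls. Buffer: 100 mM TEA (pH 7.6), 5 mM MgCl2, 0.01% Tween-20. Coupling enzyme GAPDH (100 nM final) supplies unstable 1,3-BPG in-well.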
A number is an active result; i = inactive; ? = inconclusive; nt = no result shown. Unless noted, calls come from the whole dose curve; as a rule, active = well fitted curve in the direction sought with a large enough effect; inconclusive = small, poorly fitted or top-dose-only effect, or another doubt; inactive = no such curve, though single readings can be large; an effect the other way counts as inactive or inconclusive.

SMILES | ELG1 repair inh | PKM2 act | Rango dissoc inh | Tb PFK inh | Rango complex inh | Tb PGK inh
CSc1nc2ccc(NS(=O)(=O)c3ccc4c(c3)OCCO4)cc2s1 | ? | 16µM | i | i | i | i
CCN(CC)CCNC(=O)c1cn(CC)c2cc(N3CCN(C(=O)c4ccco4)CC3)c(F)cc2c1=O | ? | i | i | i | i | i
O=C(NCCCN1CCN(c2ccc(F)cc2)CC1)c1cc2c(Cl)nc3ccccc3c2s1 | nt | nt | nt | nt | nt | i
CCCn1nc2cc(C(=O)NC3CCCc4ccccc43)ccc2c1OCC (stereo not drawn) | i | i | i | i | i | i
CN1C(=O)c2cccc3c(S(N)(=O)=O)ccc1c23 | i | i | 0.58µM | i | ? | i
Cc1ccc(Oc2ccc(OCC(=O)NC3CCS(=O)(=O)C3)cc2)cc1 (stereo not drawn) | 11.6µM | nt | i | i | i | i
CC(=O)c1ccc(O[C@@H]2O[C@H](CO)[C@@H](O)[C@H](O)[C@H]2O)cc1 | i | nt | i | i | i | i
COC(=O)Cn1c(=NC(=O)c2cc(-c3cccs3)nc3ccccc23)sc2cc(S(N)(=O)=O)ccc21 | 9.2µM | i | ? | i | ? | i
O=C(c1cn(Cc2ccccc2)nc1-c1cccnc1)N1CCN(Cc2ccccc2)CC1 | i | nt | i | i | i | i
Cc1cccc(/C=C(\c2nc3ccccc3[nH]2)S(=O)(=O)c2ccccc2)c1 | 12µM | i | i | i | i | i
COC(=O)c1cc2n(n1)CCN(Cc1ccc(C)cc1)C2=O | i | i | i | i | i | i
O=C(N/C(=C/C=C/c1ccccc1)C(=O)N1CCCCC1)c1ccc([N+](=O)[O-])cc1 | 23µM | i | i | i | i | i
O=C(CN(CCc1ccccc1)S(=O)(=O)c1ccc(Br)cc1)N/N=C/c1ccccc1C(=O)O | i | ? | i | i | i | i
COc1ccccc1N1CCN(Cc2nc(N)nc(Nc3ccc(C)c(Cl)c3)n2)CC1 | 14.6µM | i | i | i | i | i
Cc1csc(N=Nc2ccc(N(C)C)cc2)[n+]1[O-] | nt | nt | nt | nt | nt | 16µM
COc1ccc(-c2nc3c(c(=O)[nH]c(=O)n3Cc3ccccc3)n2Cc2ccccc2)cc1 | 8.2µM | i | i | i | i | i
COC(=O)COc1ccc2oc(=O)cc(-c3cc4cccc(OC)c4o3)c2c1 | i | nt | i | i | i | i
COc1cccc(/C=N/n2c(-c3ccco3)nc3ccccc3c2=O)c1OC | 5.17µM | i | i | i | i | i
Cc1nn(C)c(C)c1CCC(=O)N1CCCC(N2CCN(c3ccc(F)cc3)CC2)C1 (stereo not drawn) | i | i | i | i | i | i
CC[C@@]1(C(=O)OC)N[C@H](CN(C)C(=O)c2ccc(C)cc2)[C@@H]2C(=O)N(Cc3ccccc3)C(=O)[C@@H]21 | i | nt | i | i | i | i
O=C1CC(N2CCN(c3ccccn3)CC2)C(=O)N1c1ccc(F)cc1 (stereo not drawn) | i | i | ? | i | i | i
CCCn1nc(C(=O)NC2CCCc3ccccc32)c2ccccc2c1=O (stereo not drawn) | 16.4µM | i | i | i | i | i
CC(Oc1ccc(Cl)cc1)C(=O)Nc1ccccc1C(=O)N1CCOCC1 (stereo not drawn) | i | i | i | i | i | i
COc1cccc(CNC(=O)CCC2CCCN(C(=O)c3cc(C)on3)C2)c1 (stereo not drawn) | i | i | i | i | i | i
COC(=O)c1[nH]c2cccc(OC)c2c1NC(=O)CN1CCN(c2cccc(OC)c2)C(C)C1 (stereo not drawn) | 13µM | i | i | i | i | i
SMILES | ELG1 repair inh | PKM2 act | Rango dissoc inh | Tb PFK inh | Rango complex inh | Tb PGK inh
Fc1ccc(CN2CCN(c3ncnc4scc(-c5ccc(F)cc5)c34)CC2)cc1 | 20.6µM | nt | i | i | i | i
COc1cc(NC(=O)c2cc3cccc(OC)c3o2)cc(C(=O)Nc2cccc(C(F)(F)F)c2)c1 | 11.6µM | i | i | i | i | i
CC(=O)N1CCN(C(=O)C(Cc2c[nH]c3ccccc23)NC(=O)c2ccccc2Cl)CC1 (stereo not drawn) | i | i | i | i | i | i
COc1cccc(NC(=O)CSc2ccc3nnc(-c4ccncc4)n3n2)c1 | i | 1.8µM | ? | i | i | i
COCCn1c(N)c(Sc2ccc(C)cc2)c(=O)[nH]c1=O | i | nt | i | i | i | i
CC(C)N(Cc1ccccc1)C(=O)CN1C(=O)CSc2ccc(S(=O)(=O)N3CCCC3)cc21 | nt | nt | nt | nt | nt | i
